In all, about 33,000 sequences were measured (“E-score (-0.5 to 0.5)”: median about -0.0034, highest 2% from about 0.25 on). For the sample, the highest values were picked, then their nearest neighbours and some sequences at random.
molecular target: T1, Yap3 (UniProt P38749); assay: PBM E-score (8-mer binding enrichment) (E-score (-0.5 to 0.5)); higher = stronger / more preferred TF binding; conditions: protein concentration: 100 nM; construct: GST-full length
T1 sequence: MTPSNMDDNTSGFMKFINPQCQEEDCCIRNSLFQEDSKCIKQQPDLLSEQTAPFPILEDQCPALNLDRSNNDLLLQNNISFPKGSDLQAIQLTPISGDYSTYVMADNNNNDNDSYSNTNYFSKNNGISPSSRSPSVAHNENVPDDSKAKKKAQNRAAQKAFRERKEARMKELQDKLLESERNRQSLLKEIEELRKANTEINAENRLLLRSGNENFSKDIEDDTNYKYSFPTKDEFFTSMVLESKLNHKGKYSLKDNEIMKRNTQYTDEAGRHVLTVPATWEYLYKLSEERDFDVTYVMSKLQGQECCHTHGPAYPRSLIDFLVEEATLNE
In short: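 The E-score, a modified Wilcoxon-Mann-Whitney statistic, was computed by the Universal PBM Analysis Suite for every ungapped eight-base word pooled with its reverse complement. Scans behind it were normalised with masliner after bound GST-tagged yeast transcription factors were detected with fluorescent anti-GST. The proteins, at about 100-200 nM, had been applied to universal all-10-mer Agilent arrays made double-stranded by primer extension.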

| Sequence | PBM E-score |
| --- | --- |
| AGACTGAA | -0.0205 |
| CCTAGACC | -0.146 |
| AATAGTTC | 0.156 |
| CCATCTTA | 0.00932 |
| CCGCTAGG | -0.128 |
| CGAGGCGC | -0.0513 |
| GTATATTA | 0.211 |
| CACAACTG | -0.0612 |
| GGAAATTA | 0.332 |
| GCAAAGAA | 0.0916 |
| CCTATTGA | 0.0457 |
| AGCATGAC | -0.037 |
| AATGGAGG | -0.119 |
| AACTTCGG | 0.13 |
| AATTAATG | 0.29 |
| ATTTAACG | 0.204 |
| AACGCGCT | -0.012 |
| TATGTAAA | 0.262 |
| AATAGATA | 0.267 |
| CAGTAATG | 0.0685 |
| CGCTACTC | -0.112 |
| AACGCGAA | 0.298 |
| GAGTAATC | 0.103 |
| AATTACGC | 0.208 |
| ATCTAGAT | -0.0211 |

| Sequence | PBM E-score |
| --- | --- |
| CCGCTGTA | 0.117 |
| AGCTCTAT | 0.0447 |
| ATTATGTC | 0.198 |
| GTCGCGAA | -0.0136 |
| AATATTGC | 0.202 |
| AATTAATC | 0.0963 |
| GAAGACGC | -0.0463 |
| CCATCTAG | -0.112 |
| CCAACATA | 0.305 |
| GTCCTATA | -0.0462 |
| ACATACCC | 0.0479 |
| TAATATCA | 0.275 |
| GAACCAAC | 0.00249 |
| CACCCATG | -0.014 |
| TAAAATTA | 0.28 |
| CATAATTC | 0.23 |
| GAGCTAAC | 0.0153 |
| CGTATTAA | 0.0173 |
| AGACAATC | 0.129 |
| AACCATCC | -0.0788 |
| CACAGGCA | 0.0714 |
| GCCCACAA | -0.141 |
| ATTATTTA | 0.289 |
| CGTGGTCA | -0.112 |
| ACCATAAA | 0.141 |

| Sequence | PBM E-score |
| --- | --- |
| TATTATAA | 0.281 |
| ATAAGTCC | 0.0332 |
| AATTGGGG | -0.023 |
| AGTAATGA | 0.208 |
| TGCGAAAA | 0.0554 |
| ACATGTAT | 0.262 |
| CAGACAAC | 0.0898 |
| AGGTCGAT | 0.167 |
| TACTGAAA | 0.273 |
| AGGTAATA | 0.294 |
| CGTAATAG | 0.314 |
| ACCTTCAC | 0.00082 |
| GCAAATCC | 0.156 |
| AACAAAAA | 0.307 |
| ATAATCAG | 0.126 |
| CCATGTAG | -0.014 |
| CTTTATAA | 0.206 |
| AATACACG | 0.0582 |
| GGTTAATA | 0.0683 |
| AATGAGAG | -0.0586 |
| CCATATGA | 0.00159 |
| CCCCGCCA | 0.0511 |
| AATCGACA | 0.258 |
| AAATGCCG | 0.113 |
| AAGCCTGG | -0.0378 |

| Sequence | PBM E-score |
| --- | --- |
| GTATTACA | 0.291 |
| ACCCAGAA | 0.158 |
| CGATAACA | 0.097 |
| ATATTATG | 0.399 |
| ATTATATG | 0.221 |
| CACAAATA | 0.152 |
| AATTATAA | 0.224 |
| AGCTTTAA | 0.0942 |
| GCAATTTA | 0.139 |
| ATAATAAC | 0.173 |
| AATTTTTA | 0.252 |
| AATAATGC | 0.216 |
| ACGCGTAA | 0.0957 |
| ACAGAAAA | 0.198 |
| GAAATTAA | 0.342 |
| CACTAACA | 0.162 |
| AGTTGAAC | 0.00888 |
| ATAAATAA | 0.307 |
| GACGGGGA | -0.164 |
| AATGTGAA | 0.255 |
| AACTAAAA | 0.148 |
| AAGAATAT | 0.0717 |
| CCAGTGGC | -0.168 |
| AATAATTA | 0.316 |
| ATTAGACG | 0.104 |

| Sequence | PBM E-score |
| --- | --- |
| CACATACA | -0.0173 |
| ATTAGTGG | 0.243 |
| ATAATAGA | 0.184 |
| AAGAAGCA | 0.119 |
| CGGTCGCC | -0.2 |
| CGTGACAG | -0.154 |
| ACGTAACG | 0.208 |
| CATGTTGA | 0.255 |
| GTTACAAA | 0.225 |
| CTGCGATC | -0.0633 |
| AATAACAC | 0.288 |
| CCTATAAC | -0.0793 |
| AAGAGCAC | -0.0358 |
| GTGGTAAA | -0.0974 |
| ATTAAAAG | 0.0983 |
| AAGTAACC | 0.0184 |
| CCAGAAAC | 0.0139 |
| CTCCATAA | -0.0865 |
| GGGTAGCA | -0.108 |
| TTATGAAA | 0.204 |
| AGATGACG | 0.108 |
| GACAAATA | 0.299 |
| AATTTATC | 0.325 |
| CCTTAGCC | -0.0133 |
| GCGCGCGA | 0.121 |

| Sequence | PBM E-score |
| --- | --- |
| AACGATAC | 0.0446 |
| TCGAAGAA | -0.0713 |
| ACTAATAT | 0.301 |
| GCTACTAC | 0.255 |
| AATTTAAC | 0.113 |
| ATCGGAAA | 0.112 |
| ATAGATTA | 0.348 |
| AACGCGAG | 0.126 |
| AATCATGA | 0.275 |
| GTAATAAC | 0.188 |
| CAGTTTGC | 0.124 |
| ATGGGAGG | -0.0823 |
| ACCTGGTC | -0.115 |
| TCCTACAA | 0.0495 |
| AGTAAGTA | 0.221 |
| AAGTCATC | -0.0947 |
| CTTAATCA | 0.166 |
| GTACGTAA | 0.312 |
| GTACAGGA | 0.0424 |
| CACATAAC | -0.0392 |
| AATATTAG | 0.239 |
| AGGGGCAA | 0.0575 |
| GGCGGTGA | 0.132 |
| GATTCACA | 0.00517 |
| GTATCCGA | -0.0824 |

| Sequence | PBM E-score |
| --- | --- |
| GATTCAAA | 0.0843 |
| ACTAATAC | 0.288 |
| AAAAATTA | 0.29 |
| AATAAATT | 0.186 |
| ATTTTACA | 0.145 |
| CATTACAC | 0.205 |
| GATTACCA | 0.153 |
| GCCAGTCC | -0.343 |
| ATCTTTCA | 0.207 |
| AAACATAA | 0.202 |
| CTCTAGAA | -0.214 |
| CCAGGTCC | -0.307 |
| ATTCTGGA | 0.132 |
| ATACAAAT | 0.173 |
| GGTCGCCA | -0.186 |
| AATGATAC | 0.264 |
| CCAGCAGA | -0.17 |
| AATCTCAA | 0.134 |
| CTTTACTA | 0.22 |
| AAGAACAA | 0.267 |
| GGATCCAA | 0.138 |
| ACATTGCC | -0.0211 |

— the supplement of paper PMC3334620
